We go through 85 compounds from PubChem BioAssay AID652105 (National Center for Advancing Translational Sciences (NCATS), 2013).

Screen size: about 330,000 compounds; about 4,100 (1.2%) were called active. Another 2% or so got no clear call; they are omitted. The list comes from a sample in which actives are over-represented; it also holds similar structures and randomly drawn compounds. A number with no mark means an inactive call. How the source made its calls: active means max response of -50% or lower; inconclusive means between -30% and -50%; inactive means -30% or higher.
On the % scale 0 is the no-effect control and ±100 the full control effect.

In the experiment the target is Phosphatidylinositol 5-phosphate 4-kinase type-2 alpha (Homo sapiens) (UniProt P48426). Description: qHTS for Inhibitors of phosphatidylinositol 5-phosphate 4-kinase (PI5P4K). Further: value at the top dose of about 77 µM. Conditions: PI5P4Kalpha enzyme, ADP-Glo luminescence, 60 min; stronger effect = lower value. Summed up: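 ADP-Glo luminescence end-point read after a 60 min room-temperature kinase reaction of PI5P4Kalpha plus substrate, initiated with ATP at 5 microM final. Buffer: 0.038 M HEPES pH 7.4, EGTA, 0.1% CHAPS, 5% DMSO.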
Chain of Phosphatidylinositol 5-phosphate 4-kinase type-2 alpha (Homo sapiens) (P48426 whole entry, looked up): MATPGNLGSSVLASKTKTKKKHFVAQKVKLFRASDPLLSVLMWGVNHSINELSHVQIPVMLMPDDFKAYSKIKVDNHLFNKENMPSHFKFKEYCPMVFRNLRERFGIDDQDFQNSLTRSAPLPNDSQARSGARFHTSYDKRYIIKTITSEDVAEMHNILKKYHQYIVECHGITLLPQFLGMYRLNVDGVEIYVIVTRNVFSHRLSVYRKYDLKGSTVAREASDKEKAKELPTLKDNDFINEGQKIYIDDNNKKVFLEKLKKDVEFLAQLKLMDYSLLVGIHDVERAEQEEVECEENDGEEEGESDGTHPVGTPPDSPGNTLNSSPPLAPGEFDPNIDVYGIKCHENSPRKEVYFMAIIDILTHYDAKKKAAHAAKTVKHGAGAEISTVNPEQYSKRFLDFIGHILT
(In general: qHTS replaces the single test concentration by a dilution series.)
With `O=C(COC(=O)c1cccs1)NCc1cccs1`, the max response is -2.68%.
As for `CCS(=O)(=O)C1=NSC2=NC(=O)/C(=C\c3cc(C)n(-c4cccc(OC)c4)c3C)C(=N)N21`, the max response is -20.4%.
On to `CCCCC[C@H](C)N1C[C@@H](COCc2ccccc2)Oc2cc(N3CCC[C@@H]3CO)ccc2S1(=O)=O`, for which the max response is 11.7%.
The same measure for `O=C(O)c1ccc2c(=O)n3c(nc2c1)/C(=C/c1ccc(Cl)c([N+](=O)[O-])c1)CC3`: -16.4%; for `CCCCOCCCNC(=O)C[C@@H]1C[C@@]2(C(=O)OC)CCCCC=C2N(CCC2=CCCCC2)C1=O`: 17.9%; for `Nc1ccc2[nH]c(=S)sc2c1`: -73.9% (active).
For `CCCCN(C=O)c1c(CC)nc2c(OCc3ccccc3C(=O)OC)cccn12`, the max response was -7.91%.
As for `O=c1oc(/C=C/c2ccccc2)nc2ccccc12`, the max response is 8.43%.
The same measure for `CCOCCC(=O)Nc1ccc2c(c1)c(=O)n(C)n2-c1ccc2ccccc2c1`: 0.749%.
Regarding `C[N+](C)(C)CCOP(=O)([O-])OC[C@H](O)CO`, the max response was -87.3% (active).
On to `CCc1nc2c(OCCC3CCCCC3)cccn2c1N(C)C(=O)c1ccco1`, for which the max response is -1.87%.
On to `COc1ccc(S(=O)(=O)N(C)C[C@H]2OCc3cnnn3CCCC(=O)N([C@H](C)CO)C[C@H]2C)cc1`, for which the max response was 3.6%.
On to `CCCCn1nnnc1C(c1cccc(OC)c1OC)N1CCN(C/C=C/c2ccccc2)CC1` (stereo not given), for which the max response is 0.353%.
On to `COc1ccc(Cc2nnc(NC(=O)Cc3cccs3)s2)cc1`, for which the max response is -87.6% (active).
The same measure for `Cc1c(C(=O)NCc2ccc(C#N)cc2)sc(=O)n1Cc1ccc(C(=O)N(C)C)cc1`: -1.71%.
As to `CC1(C(=O)Nc2cccc3c2CCCC3)CCN1C(=O)C1(c2ccccc2)CC1` (stereo not given), the max response was 20.1%.
As to `COc1ccc(-c2cc(C(=O)N(C)Cc3ccccc3)c3ccccc3n2)cc1`, the max response is 15.4%.
With `O=C(CNC(=O)Cc1ccccc1)N=Nc1c(O)[nH]c2ccc(Br)cc12`, the max response was -6.57%.
In the case of `O=C(NC1CCCCC1)C(c1cc2ccccc2o1)n1c(=O)c(-c2ccco2)nc2ccccc21` (stereo not given), the max response is -75.5% (active).
Next, `COc1ccc(-n2nnnc2-c2nc3ccccc3s2)cc1`: 11.9%; `COCCCNC(=O)c1cccc2c(-c3ccc(O)c(OC)c3)coc12`: 4.94%; `CCCNC(=O)C1(C)CCN1C(=O)Cc1ccc(-c2ccccc2)cc1` (stereo not given): -2.28%.
As for `CNc1cnc(-c2cc(OC)c(OC)c(OC)c2)cn1`, the max response is 1.71%.
Next, `O=C(NCc1ccc(F)cc1)c1cc(C2CCCCN2C(=O)c2ccccn2)on1` (stereo not given): -11.1%; `COc1ccc(C(=O)Nc2ccccc2C(=O)N/N=C/c2ccc(O)c(OC)c2)cc1`: -50.7% (active).
Turning to `Cc1cccc(C(=O)OCC(=O)Nc2sc3c(c2C#N)CCC3)c1`, the max response is -29.9%.
For `CN(C)[C@@H]1C(=O)C(C(N)=O)=C(O)[C@@]2(O)C(=O)C3=C(O)c4c(O)ccc(Cl)c4[C@@H](O)[C@H]3C[C@@H]12`, the max response was -11.8%.
Turning to `Cc1ccccc1Cn1c(C)c(C(=O)NCc2cccc(C(F)(F)F)c2)sc1=O`, the max response was 6.94%.
Consider `C#CCOCCOCCOCCNc1nc(N2CCN(C(=O)Cn3cc(CCO)nn3)CC2)nc(N2CCN(C(=O)Cn3cc(CCCN=C(N)N)nn3)CC2)n1`, for which the max response is 1.27%.
With `Cc1ccc(/C=N/NC(=S)Nc2cccc(S(=O)(=O)N(C)C)c2)o1`, the max response was -3.83%.
`Cc1cc(NC(=O)Nc2ccccc2[N+](=O)[O-])no1`: the max response is -55.9% (active).
For the compound `COc1ccc(NC(=O)C(c2ccncc2)n2c(=O)c(-c3cc4ccccc4[nH]3)nc3ccccc32)cc1` (stereo not given), the max response was 0.0077%.
Consider `CN1OC[C@@H]2CN(S(=O)(=O)c3cccc(C(F)(F)F)c3)[C@H](c3ccc(-c4cc5ccccc5o4)cc3)C[C@@H]21`, for which the max response is 4.81%.
The same measure for `CC(C)C[C@H]1CNC(=O)C(=O)N1C[C@@H]1CCCN1C[C@H](Cc1ccccc1)N1C[C@H](CC(C)C)N(CC2CCCCCC2)C(=O)C1=O`: -0.689%; for `O=c1cc(CN2CCN(S(=O)(=O)/C=C/c3ccccc3)CC2)c2ccc(O)cc2o1`: -55% (active).
Take `CCS(=O)(=O)c1cc([N+](=O)[O-])c(Sc2ccccc2N)s1`: the max response was -65.8% (active).
In the case of `CC1(C(=O)Nc2ccc3c(c2)OCCO3)CSCC(=O)N1CCOc1ccccc1` (stereo not given), the max response was -1.05%.
Regarding `O=[N+]([O-])c1ccc(C=NN=Cc2ccc([N+](=O)[O-])cc2)cc1`, the max response is -4.59%.
The same measure for `O=C(NCc1ccco1)c1cccc(-c2ccc3nncn3c2)c1`: 5.11%.
`COC(=O)[C@]12CCCCC=C1N(Cc1ccc(Cl)cc1Cl)C(=O)[C@H](CC(=O)NCc1cccc3ccccc13)C2`: the max response is 20.1%.
Turning to `COCc1cccc(-c2csc(C(O)c3ccc(F)cc3)n2)c1` (stereo not given), the max response is 0.323%.
Next, `Cn1nnnc1SCC(=O)Nc1nc2ccccc2s1`: 5.87%.
Next, `CC(=O)c1cccc(-c2cnc3c(NC=O)cc(-c4ccccc4Oc4ccccc4)cn23)c1`: -13%; `CC(=O)Oc1ccc(Cn2c(C)c(C(=O)NCc3ccc(C#N)cc3)sc2=O)cc1`: 2.41%.
Next, `CC(CNC(=O)c1ccc(Br)o1)NC(=O)c1ccc(Br)o1` (stereo not given): -54.6% (active).
Consider `CS(=O)(=O)c1ccc2c(c1)SC1=NC(=O)/C(=C/c3ccco3)C(=N)N12`, for which the max response is -79.5% (active).
Turning to `CCCCCCCCN1C(=O)[C@H](CC(=O)NCC23CC4CC(CC(C4)C2)C3)C[C@@]2(C(=O)OC)CCCCC=C12`, the max response was 8.08%.
`COc1cc(/C=C2\C(=N)N3N=C(CC(=O)N4CCOCC4)SC3=NC2=O)cc(OC)c1OC`: the max response was 1.99%.
With `CCCOc1ccc(C2C(C(=O)c3ccc(C)o3)=C(O)C(=O)N2CCCn2ccnc2)cc1` (stereo not given), the max response is -23%.
Regarding `COc1ccc(C2=NN(c3nc4ccccc4s3)C(=O)C2)cc1`, the max response was -57.5% (active).
`COc1ccc(NC(=O)CNC(=O)Cc2ccccc2)cc1OC`: the max response is -2.31%.
As to `COc1cccc(NC(=O)NCCN2CCCCC2)c1`, the max response is 3.3%.
Next, `CC(=O)N(CC1CCCO1)C1(C(=O)NC2CCCC2)CCCCC1` (stereo not given): 8.44%; `Cc1cc(Cl)ccc1-c1nc(NCCN(C)C)nc2ccsc12`: 2.25%.
As for `CC(=O)OCC(C)n1c(=O)c2ccccc2n1C(C)=O` (stereo not given), the max response is -0.324%.
For the compound `CCc1nc2ccc(C(=O)Nc3ccc(OC)c(OC)c3)cn2c1N(C)C(=O)c1cccc(OC)c1`, the max response is 3.96%.
The same measure for `CCC1(C)Cc2c(sc3[nH]c(=S)n(Cc4ccccc4)c(=O)c23)CO1` (stereo not given): -15.7%; for `O=C(Nc1cccc2ccccc12)c1[nH]c(-c2ccccc2)c2c1C(=O)N(C1CC1)C2=O`: -0.344%; for `O=C(Nc1cc(Br)ccc1F)c1nc[nH]c1C(=O)NCc1ccccc1`: 32.1%.
As for `NC(Cc1ccc(F)cc1)c1csc(Nc2nncc3ccccc23)n1` (stereo not given), the max response was -1.97%.
Next, `CN1OC[C@@H]2CN(C(=O)c3cccnc3)[C@H](c3ccc(N4CCCCC4)cc3)C[C@@H]21`: -1.25%; `O=C(NCc1cccnc1)c1cc(C2CCCCN2C(=O)CCc2ccccc2)on1` (stereo not given): -8.66%; `C=CCn1cnc2scc(-c3ccccc3)c2c1=O`: -1.04%.
In the case of `CCOC(=O)[C@]12CCCC=C1N(CCC1=CCCCC1)C(=O)[C@H](CC(=O)N1CCCCC1)C2`, the max response is -3.48%.
The same measure for `CCCCNC(=O)C[C@@H]1C[C@@]2(C(=O)OCC)CCC=C2N(Cc2ccco2)C1=O`: -0.539%; for `N#Cc1c(N2CCCCC2)nc(N)c2c(N)nc(SCC(=O)O)cc12`: -86.9% (active); for `Cc1noc(C)c1-c1ccc(C(=O)NCc2ccncc2)c2occc12`: 1.04%.
With `Cc1ccnc(-n2sc3ccccc3c2=O)n1`, the max response is -98.6% (active).
Next, `COc1ccc(C(NC(=O)C2CCN(CCCc3ccccc3)CC2)c2cccs2)cc1` (stereo not given): -1.92%.
For the compound `O=C(COc1ccc(-n2cnnn2)cc1)Nc1ccccc1Cl`, the max response is -51.4% (active).
The same measure for `COc1ccccc1CNc1nc(Nc2ccccc2Cl)c2sccc2n1`: -3.83%; for `COc1ccc(-c2nc3ccc(Br)cn3c2Cc2ccc(C)cc2)cc1OC`: -8.6%; for `CCCNC(=O)C1(C)CCCN(Cc2cccc(C(F)(F)F)c2)C1` (stereo not given): -5.32%.
Turning to `COc1ccc(N2C(=O)CC(Nc3ccc(F)cc3)C2=O)c([N+](=O)[O-])c1` (stereo not given), the max response is -6.93%.
As for `CC1Cc2[nH][nH]c(=O)c2C(C2CC2)O1` (stereo not given), the max response was 6.96%.
Next, `Cc1cc(=O)n2[nH]c(-c3cccc(Cl)c3)cc2n1`: -3.84%; `O=C(C[C@H]1C[C@@H]2c3cc(NC(=O)C4CCC4)ccc3O[C@@H]2[C@H](CO)O1)NC1CCCCC1`: -3.63%.
`CC1CCN(C(=O)COC(=O)CCC(=O)c2cccs2)CC1`: the max response is -4%.
As to `CCOc1ccccc1Nc1ccc(C(=O)O)cc1[N+](=O)[O-]`, the max response was -1.68%.
On to `Nc1nnc(SCC(=O)Nc2ccc3nc(SCC(=O)Nc4ccccc4)sc3c2)s1`, for which the max response is -22.9%.
Turning to `O=C(CCc1ccccc1)Nc1nn[nH]n1`, the max response is -6.47%.
With `COc1c(O)cc2oc(-c3ccc(O)c(O)c3)cc(=O)c2c1O`, the max response is -59.1% (active).
`Cc1nc(Cl)c(C#N)c2c1CCCC2`: the max response was -4.68%.
Turning to `O=c1[nH]c2ccccc2n2c(-c3ccccc3)nnc12`, the max response is -92.9% (active).
Consider `O=S1(=O)CCN(C2CCCCCCCCCCC2)CC1`, for which the max response was 7.96%.
